# From PubChem BioAssay
# In the library only some 21% were active in any assay of this set; here they are far more common.
# IL-1B inflam inh = qHTS for Inhibitors of Inflammasome Signaling: IL-1-beta AlphaLISA Primary Screen. THP-1 LPS/ATP IL-1B secretion, AlphaLISA, 16 h; hits give low values. activity change, % at 57.5 µM. 4.7% of 360,000 active; in the data active = activity change below about -50%; inconclusive = mostly about -30% to -49%
#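 Secreted IL-1B measured by AlphaLISA bead assay after 16 h compound exposure of THP-1 cells; compounds (final up to 57.5 uM) added 1 h before LPS (250 ng/mL) and ATP (1.25 mM) stimulation; lower signal means less secretion.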
# ELG1 repair inh = qHTS screen for small molecules that inhibit ELG1-dependent DNA repair in human embryonic kidney (HEK293T) cells expressing luciferase-tagged ELG1. HEK293T ELG1-luciferase reporter, luminescence, 16 h; DNA damage induced by 5-fluorouridine. Potency, µM (top dose mostly 46.1 µM), for inactives: at the top dose activity change, negative = inhibition, usual class: inhibitors. 2.3% of 330,000 active. AID 504467, 2011; also: potency is read from the fitted curve at half-maximal effect; nearly all actives have a fitted effect of over 55% in size
#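 Quantitative HTS, concentration-response format. 2,000 cells/well co-treated with 5-fluorouridine and compound, 16 hr in 5% CO2 at 37 °C; ONE-Glo luminescence read after 30 min.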
# RORg inh = qHTS for inhibitors of ROR gamma transcriptional activity; Drosophila S2 Gal4-RORgamma UAS-luciferase reporter, 20 h; AID 2551, 2010; Potency, µM (top dose mostly 53.6 µM), without a hit: top-dose activity change, negative = inhibition, usual class: inhibitors; Nuclear receptor ROR-gamma (Mus musculus), P51450; 5.4% of 310,000 active; also: potency is read from the fitted curve at half-maximal effect; nearly all actives have a fitted effect of over 60% in size
# Target sequence (P51450 whole entry, looked up, the tested form may be a part): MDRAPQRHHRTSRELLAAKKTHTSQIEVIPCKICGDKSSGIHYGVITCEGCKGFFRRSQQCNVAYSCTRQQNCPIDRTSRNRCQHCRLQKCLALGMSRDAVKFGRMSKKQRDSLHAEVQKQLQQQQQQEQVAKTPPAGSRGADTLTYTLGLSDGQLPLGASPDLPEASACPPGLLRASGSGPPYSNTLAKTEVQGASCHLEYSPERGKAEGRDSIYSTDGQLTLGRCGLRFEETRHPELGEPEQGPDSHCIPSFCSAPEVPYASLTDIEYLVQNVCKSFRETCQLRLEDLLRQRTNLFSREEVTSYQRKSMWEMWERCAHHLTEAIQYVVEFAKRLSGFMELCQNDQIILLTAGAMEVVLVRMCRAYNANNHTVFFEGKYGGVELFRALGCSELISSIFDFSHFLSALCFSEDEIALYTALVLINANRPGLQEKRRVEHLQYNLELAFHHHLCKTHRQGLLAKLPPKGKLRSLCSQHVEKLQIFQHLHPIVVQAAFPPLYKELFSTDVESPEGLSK
#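 Using a luciferase readout, inhibitors were identified by reduced reporter activity in Drosophila cells coexpressing a copper-inducible Gal4–ROR gamma fusion and UAS-driven Photinus luciferase, incubated 20 hr after 700 uM copper sulfate.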
# Gal4-VP16 FLuc = VP16 counterscreen qHTS for inhibitors of ROR gamma transcriptional activity. Drosophila S2 Gal4-VP16 UAS-luciferase, luminescence, 20 h. Potency, µM (doses to about 53.6 µM), inactives show at the top dose activity, negative = inhibition, hits mostly inhibitors. 3.5% of 310,000 active. AID 2546, 2010;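 also: Gal4-VP16 expression switched on by copper sulfate through the metallothionein promoter; potency is read from the fitted curve at half-maximal effect; nearly all actives have a fitted effect of over 50% in size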
# TDP1 cell CPT = qHTS for Inhibitors of human tyrosyl-DNA phosphodiesterase 1 (TDP1): qHTS in cells in presence of CPT; chicken DT40 Tdp1-/-;hTDP1 cells + 20 nM CPT, ATP luminescence, 48 h; Potency, µM (highest dose often 46.2 µM), for inactives: at the top dose activity change, negative = growth inhibition, actives largely listed as inhibitors; 12% of 420,000 active; also: potency is read from the fitted curve at half-maximal effect; nearly all actives have a fitted effect of over 55% in size
#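 Chicken DT40 Tdp1-/- cells stably complemented with human TDP1 were seeded at 400 cells/well in medium containing 20 nM camptothecin, exposed to pin-transferred compounds, and grown at 37 °C for at least 48 hr. Viability was read as ATP luminescence.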
# TDP1 cell noCPT = qHTS for Inhibitors of human tyrosyl-DNA phosphodiesterase 1 (TDP1): qHTS in cells in absence of CPT; Potency, µM (highest dose often 46.2 µM), for inactives: top-dose activity change, negative = growth inhibition, most hits filed as inhibitors; DT40 Tdp1-/- hTDP1 cells, no CPT, ATP luminescence, 48 h; 15% of 420,000 active; also: potency is read from the fitted curve at half-maximal effect; nearly all actives have a fitted effect of over 55% in size
#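 Chicken DT40 Tdp1-/- cells stably complemented with human TDP1 were seeded at 400 cells/well with DMSO in place of 20 nM camptothecin. After compound pinning, cells grew at least 48 hr at 37 °C; viability read by CellTiter-Glo luminescence.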
# The depositor's hits bear a star; ? = inconclusive; · = no result shown; ! = a repeat was not active; [ ] = remark or other dose. Unless noted, calls follow the shape of the dose curve; as a rule, active = well fitted curve in the direction sought with a large enough effect; inconclusive = small, poorly fitted or top-dose-only effect, or another doubt; inactive = no such curve, though single readings can be large; an effect the other way counts as inactive or inconclusive. % is scaled to controls: 0 for no effect and ±100 for the full control effect.
SMILES,IL-1B inflam inh,ELG1 repair inh,RORg inh,Gal4-VP16 FLuc,TDP1 cell CPT,TDP1 cell noCPT
Cc1c(O)ccc2c1OCO2,·,·,-18.4%[10 µM],-4.6%[10 µM],·,·
CCOc1ccccc1NC(=O)C1CCCN(S(=O)(=O)c2cccs2)C1 (stereo unspecified),·,·,·,·,23.1µM*,23.1µM*
CCN(CC)CC(=O)Nc1sc2c(c1C(=O)c1ccccc1OC)CCC2,-53.4*,-9.7%,3.98µM*,10µM*,16.4µM*,14.6µM*
N=c1oc2cc(O)ccc2cc1C(=O)Nc1ccc(F)cc1,-55.6*,?,11.2µM*,7.08µM*,?,?
c1ccc(C2NCCNC2c2ccccc2)cc1 (stereo unspecified),-9.4,·,·,·,-11.4%,-3.6%
O=C(O)CCCNc1cc(N2CCC3(CC2)OCCO3)c2noc3c2c1C(=O)c1ccccc1-3,·,?,-28.9%,-3.9%,·,·
Cn1cc(CN2CCCCC2C(=O)Nc2ccc(-n3cccn3)cc2)cn1 (stereo unspecified),-22.8,-3.3%,1.1%,5.7%,2.8%,8.2%
O=C(CCCn1cc([N+](=O)[O-])cn1)Nc1ccc2c(c1)OCO2,1.9,19.5%,-0.7%,-4.1%,-16.0%,-16.9%
CN(C)CCCN(C(=O)c1ccc2c(c1)CCCC2)c1nc2ccc(Cl)cc2s1,-123.5*,-8.3%,?,?,14.6µM*,14.6µM*
Cc1ccc(Cn2c(Sc3nnc(C)s3)nc3c2c(=O)[nH]c(=O)n3C)cc1,-11.1,2.5%,-5.9%,-0.8%,?,23.1µM*
COc1ccc(NC(=O)COC(=O)C2COc3ccccc3O2)cc1OC (stereo unspecified),24.6,·,·,·,-12.9%,-13.0%
CC(C)c1ccc(/C=C(\c2nc3ccccc3[nH]2)S(=O)(=O)c2ccccc2)cc1,-103.3*,?,?,?,4.61µM*,4.61µM*
CCN1CCN(c2nc3c(C)cccn3c(=O)c2C=C(C#N)C#N)CC1,8.4,?,12.2%,7.4%,-6.4%,0.1%
COc1ccc(/C=C2/SC(=S)N(CCCC(=O)Nc3ccccc3C(=O)O)C2=O)cc1,20.0,-1.8%,1.41µM*,3.55µM*,1.6%,-3.4%
COc1ccc(-c2ccc(-c3cc(=O)oc4cc(C)cc(C)c34)cc2)cc1,·,·,1.0%,12.8%,·,·
CCCc1oc2ccc(NS(=O)(=O)c3ccc(OC)cc3)cc2c1C(=O)OCC,·,·,·,·,1.84µM*,1.16µM*
CC(O)(c1ccc(F)c(F)c1)c1nc(/C=C/c2ccc(C(F)(F)F)cc2)cs1 (stereo unspecified),-20.4,·,·,·,?,?
CC(Sc1ncnc2sc(-c3ccccc3)cc12)C(N)=O (stereo unspecified),-12.7,?,12.6µM*,-25.4%,32.8%,1.9%
CN1CCN(c2nc(N3CCN(c4ccccc4)CC3)ncc2F)CC1,-71.0*,?,0.5%,10.4%,?,?
COC(=O)c1n[nH]c2ccccc12,31.9,10.3%,-13.2%,-5.1%,1.8%,-3.6%
N#Cc1ccc(CN2CCCC3(CCN(C(=O)c4cc(C(F)(F)F)cc(C(F)(F)F)c4)CC3)C2)cc1,·,·,-15.2%,6.3%,?,?
COc1cccc(C2c3c(-c4ccccc4O)n[nH]c3C(=O)N2Cc2ccco2)c1 (stereo unspecified),0.0,-7.5%,-22.8%,-5.5%,?,?
O=C(NC1CCCCC1)C(c1ccnc2ccccc12)n1c(=O)c(-c2ccco2)nc2ccccc21 (stereo unspecified),-11.9,·,·,·,13µM*,13µM*
CCc1ccccc1NC(=O)c1ccc(CN2C(=O)CCn3nc(C)cc32)cc1,·,·,·,·,-13.8%,-7.6%
CC1=C(CC(=O)O)c2cc(F)ccc2/C1=C\c1ccc(S(C)=O)cc1 (stereo unspecified),12.8,14.9%,-5.8%,?,11.9µM*!,?
SMILES,IL-1B inflam inh,ELG1 repair inh,RORg inh,Gal4-VP16 FLuc,TDP1 cell CPT,TDP1 cell noCPT
Cc1ccc(S(=O)(=O)NCc2ccccc2)cc1C(=O)N1CCN(S(=O)(=O)c2ccccc2F)CC1,4.4,·,·,·,11.6µM*,?
CCCCC1=NN(C(=O)c2cccnc2)C(O)(C(F)(F)F)C1 (stereo unspecified),23.3,-5.3%,10µM*,?,1.46µM*,1.03µM*
CC1=C(C(=O)OC2CCCC2)C(c2ccccc2C(F)(F)F)CC(=O)N1 (stereo unspecified),·,·,·,·,18.4µM*,14.6µM*
CCOC(=O)C1(CCOC)CCN(Cc2nc(C(C)C)cs2)CC1,37.6,13.6%,-20.4%,?,?,25.9µM*
N#C/C(=C/C1=C(N2CCOCC2)C(=C/c2cccc([N+](=O)[O-])c2)/CC1)C(=O)Nc1ccccc1F,1.2,·,·,·,10.3µM*,8.2µM*
Cc1ccc(C)c(CN2C(=O)CSc3ccc(C(=O)NCC(C)CN4CCC(C)CC4)cc32)c1 (stereo unspecified),0.8,0.0%,-15.2%,0.2%,14.6µM*,?
O=C(Nc1ccccc1)OCCN1CCN(Cc2ccccc2)CCC1=O,-4.9,-3.4%,3.3%,-6.3%,1.8%,-11.0%
O=C1COc2ccc(S(=O)(=O)Nc3ccc(F)cc3)cc2N1,31.3,1.3%,16.8%,-2.1%,-0.7%,5.4%
CCc1ccc(NC(=O)Cn2c(=O)n(CCCCC(=O)NCCc3ccccc3)c(=O)c3ccccc32)cc1,·,·,·,·,-12.1%,-11.7%
COC(=O)c1ccccc1S(=O)(=O)N1CCC(C(=O)OCc2ccc([N+](=O)[O-])cc2)CC1,12.8,2.0%,·,·,-10.2%,-26.2%
CN1C(=O)c2ccccc2Sc2ccc(NC(=O)NCc3cccc(Cl)c3)cc21,·,·,·,·,23.1µM*,23.1µM*
CC(=O)c1cccc(NC(=O)/C(=C/c2ccncc2)NC(=O)c2ccccc2)c1,7.0,2.7%,-2.8%,-1.0%,-27.5%,15.4%
Cc1c(C(=O)NCC(c2ccc(Cl)cc2)N2CCOCC2)oc2ccccc12 (stereo unspecified),·,·,·,·,16.4µM*,23.1µM*
CCOC(=O)C1=C(CN2CC(C)CC(C)C2)NC(=O)NC1c1ccc2c(c1)OCO2 (stereo unspecified),0.0,?,35.4%,-0.3%[10 µM],?,25.9µM*
